Experimental data taken from PubChem BioAssay AID1209 (Sanford-Burnham Center for Chemical Genomics, 2008).
Among all 190,000 compounds or so, about 810 (0.43%) were called active. This is one part of a sample in which actives are shown more often than they occur. A number with no mark means an inactive call. Cut-off read from the data, not from the text of the source: active = inhibition above about 50%; inactive = the rest.

target: Mannose-6-phosphate isomerase (Homo sapiens) (UniProt P34949); experiment: inhibitors of human PMI, primary screen, biochemical, fluorescence intensity, coupled assay (AID 1209); conditions: purified PMI enzyme, at 20 µM, stronger effect = higher value;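 note: plate controls were DMSO vehicle for no effect and wells lacking substrate for full effect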
Sequence (P34949 whole entry, looked up): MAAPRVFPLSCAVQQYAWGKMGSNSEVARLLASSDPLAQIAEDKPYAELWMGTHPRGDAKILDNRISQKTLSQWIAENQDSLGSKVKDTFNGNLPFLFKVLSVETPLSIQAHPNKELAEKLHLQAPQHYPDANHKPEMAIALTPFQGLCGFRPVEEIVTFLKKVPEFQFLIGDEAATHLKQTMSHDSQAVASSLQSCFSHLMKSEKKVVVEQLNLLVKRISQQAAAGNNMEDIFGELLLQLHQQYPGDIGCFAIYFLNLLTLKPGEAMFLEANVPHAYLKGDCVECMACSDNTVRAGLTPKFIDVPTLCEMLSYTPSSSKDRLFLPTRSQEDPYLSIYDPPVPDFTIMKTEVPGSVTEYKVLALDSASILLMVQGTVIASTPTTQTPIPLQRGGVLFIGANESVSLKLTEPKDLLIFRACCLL

First: CC1=C(C)/C(=N\OC(=O)/C=C/c2ccccc2)C=CC1=O
Second: CC1=C(C)/C(=N/OC(=O)c2cccc([N+](=O)[O-])c2)C=CC1=O
The inhibition of the first is higher: 7.2% for the first, 4.4% for the second.

First: Cc1ccc(S(=O)(=O)O/N=C2\CCCc3ccccc32)cc1
Second: Cc1ccc(-n2c(O)c(C=NC3CCS(=O)(=O)C3)c3ccccc3c2=O)cc1 (stereo not given)
The inhibition of the first is higher: 9.6% for the first, 5.7% for the second.

First: COc1ccc(S(=O)(=O)/N=C2/C=CC(=O)C(C)=C2C)cc1
Second: Cc1cc(C)cc(-n2c(O)c(C=NC3CCS(=O)(=O)C3)c3ccccc3c2=O)c1 (stereo not given)
The inhibition of the first is higher: 14.5% for the first, 14.1% for the second.

Compared with `CS(=O)(=O)N(CC(=O)NCC1CCCO1)c1cccc([N+](=O)[O-])c1` (stereo not given), `Cn1c(SCC(=O)NCC2CCCO2)nnc1-c1ccc(S(=O)(=O)N2CCCC2)cc1` (stereo not given) is higher in inhibition: -8.6% for the first, -1.5% for the second.

Compared with `CCn1c(CNC(=O)Cc2ccc(OC)cc2)nnc1SCCOc1ccccc1`, `CCCn1c(CNC(=O)c2ccccc2)nc2ccccc21` is higher in inhibition: -11.5% for the first, 0.8% for the second.

First: CC(C)Nc1nc(NC(C)C)nc(N(C)C#N)n1
Second: CCc1c(C)nc2ncnn2c1NC1CCCc2ccccc21 (stereo not given)
The inhibition of the first is lower: 3.3% for the first, 15% for the second.

Going from `O=C(NN1CCN(Cc2ccccc2Cl)CC1)c1ccc(Br)cc1` to `CCOC(=O)c1c(C)oc2c1c(CN1CCN(C(=O)OCC)CC1)c(O)c1ccccc12`, the inhibition rises from -9.1% to 25.1%.

Compared with `O=S1(=O)CCN2C(c3cccc4ccccc34)=CSC2=N1`, `O=S1(=O)N=C(Nc2nncs2)c2ccccc21` is higher in inhibition: 2.1% for the first, 23.3% for the second.

Compared with `Nc1nnc(SCCOc2ccccc2)s1`, `O=C(C[n+]1cccc(CO)c1)Nc1nc2ccccc2s1` is lower in inhibition: 1.7% for the first, -3.4% for the second.

First: Clc1ccc(OCc2nnc(-c3ccccc3Br)o2)c(Cl)c1
Second: O=c1oc2ccccc2c(O)c1C=NCc1ccccn1
The inhibition of the first is lower: -0.9% for the first, 5.9% for the second.

Compared with `Cc1ccc(NC(=O)/C(=C/c2cccc([N+](=O)[O-])c2)NC(=O)C2CCCCC2)cc1`, `O=C(COC(=O)[C@@H]1CCCN1S(=O)(=O)c1ccccc1F)Nc1ccc(OC(F)F)cc1` is lower in inhibition: 14% for the first, 9.6% for the second.

Going from `CC(=O)/C(CN1CCCCC1)=N\O` to `C/C(=N\O)C(=O)NCCN1CCCCC1`, the inhibition rises from -6.1% to 1.5%.

Compared with `CC(C)c1ccc(NC(=O)C2CC(=O)N=C(N)S2)cc1` (stereo not given), `C=CCNC(=S)Nc1ccc(Cl)c(S(=O)(=O)N2CCOCC2)c1` is lower in inhibition: 7.7% for the first, -6.8% for the second.

Going from `Cc1ccc(C2=NN(C(=S)Nc3ccccc3)C(c3ccco3)C2)cc1` (stereo not given) to `COc1ccc(C2CC(c3ccccc3)=NN2C(=S)Nc2ccccc2)cc1` (stereo not given), the inhibition rises from 8.2% to 9.4%.

Going from `CCOC(=O)c1c(C)oc2c1c(C(c1cccnc1)N1CCCCC1)c(O)c1ccccc12` (stereo not given) to `CCOC(=O)c1c(C)oc2c1c(C(c1cccnc1)N1CCOCC1)c(O)c1ccccc12` (stereo not given), the inhibition falls from 28.2% to 22.6%.

Compared with `CCOC(=O)c1c(C)oc2c1c(C(c1ccccc1)N1CCOCC1)c(O)c1ccccc12` (stereo not given), `CCOC(=O)c1c(C)oc2c1c(C(c1ccncc1)N1CCOCC1)c(O)c1ccccc12` (stereo not given) is lower in inhibition: 37% for the first, 21% for the second.

Going from `O=C(O)CCN=Cc1c(O)c2ccccc2oc1=O` to `O=C(O)CCCN=Cc1c(O)c2ccccc2oc1=O`, the inhibition falls from 7.6% to 3.2%.

Compared with `CCOC(=O)c1c(C)oc2c1c(C(c1cccnc1)N1CCN(C)CC1)c(O)c1ccccc12` (stereo not given), `CCOC(=O)c1c(C)oc2c1cc(O)c1ccccc12` is lower in inhibition: 35.1% for the first, 13.4% for the second.

Going from `CCC1CCCCN1C(=O)COc1cccc2c1CCN(C)C2=O` (stereo not given) to `CCOC(=O)c1c(NCC2CCCO2)c2ccccc2[nH]c1=O` (stereo not given), the inhibition falls from -3.6% to -8.8%.

First: O=c1c2sc(-c3ccccc3)cc2nc2n1CCC2
Second: Cn1c(NC(=O)Cc2cccc3ccccc23)cc(=O)n(C)c1=O
The inhibition of the first is lower: -4.9% for the first, 7.2% for the second.

Going from `Clc1ccc(N/N=C/c2ccncc2)cc1Cl` to `O=C(/C=C/c1ccc(S(=O)(=O)NCc2ccco2)cc1)NCc1cccc(Cl)c1`, the inhibition falls from 5.3% to 0.4%.

First: CCNC(=O)NC(=O)C(C)SCc1ccccc1C (stereo not given)
Second: CCCn1c(NCc2ccccc2NS(=O)(=O)c2ccc(C)cc2)nc2ccccc21
The inhibition of the first is lower: -8.4% for the first, 27.9% for the second.

Going from `Oc1[nH]c2ccccc2c1C=NCC1CCCO1` (stereo not given) to `O=C(N/N=C/c1coc2ccccc2c1=O)c1ccccc1Br`, the inhibition falls from -2.9% to -7.2%.

First: NNC(=O)c1sc2cc(C(F)(F)F)cnc2c1-c1cccnc1
Second: CCC(=O)OCCNc1cc(Sc2nccn2C)c2nonc2c1[N+](=O)[O-]
The inhibition of the first is lower: 3.5% for the first, 20.4% for the second.

Going from `O=C1CNC(=O)N1CC(O)Cn1c2ccccc2c2ccccc21` (stereo not given) to `Cn1c(C(C#N)C(=O)Cc2cccc3ccccc23)nc2ccccc21` (stereo not given), the inhibition falls from 5.5% to -7.2%.

First: COC(=O)CCSc1cc(NCCOC(C)=O)c([N+](=O)[O-])c2nonc12
Second: CCCSc1cc(NCCOC(C)=O)c([N+](=O)[O-])c2nonc12
The inhibition of the first is lower: 4.9% for the first, 27.6% for the second.

`CCCSc1cc(NCCOC(=O)CCC)c([N+](=O)[O-])c2nonc12` gave an inhibition of 41.9%.

For `CC1=C(C)/C(=N\OS(=O)(=O)c2ccc(C)cc2)C=CC1=O`, the inhibition was 75.6% (active).
`C/C(=N\O)C(=O)C(CN1CCCCC1)CN1CCCCC1` was tested, and the inhibition was 52.4% (active).
With `Cc1ccc(C2CC(c3ccccc3)=NN2C(=S)Nc2ccccc2)o1` (stereo not given) the inhibition was 53% (active).
In the case of `CCOC(=O)c1c(C)oc2c1c1c(c3ccccc32)OCN(Cc2cccnc2)C1`, the inhibition is reported as 71.9% (active).
With `CCOC(=O)c1c(C)oc2c1c(C=NC1CCS(=O)(=O)C1)c(O)c1ccccc12` (stereo not given) the inhibition was 76.1% (active).
In the case of `CCOC(=O)c1c(C)oc2c1c(C=NCCC(=O)O)c(O)c1ccccc12`, the inhibition is reported as 77.4% (active).
`CCOC(=O)c1c(C)oc2c1c(CN1CCN(CCO)CC1)c(O)c1ccccc12` was tested, and the inhibition was 57.7% (active).
`CCOC(=O)c1c(C)oc2c1c(C=NCC1CCCO1)c(O)c1ccccc12` (stereo not given) was tested, and the inhibition was 63.6% (active).
With `CCOC(=O)c1c(C)oc2c1c(C=NCc1ccccn1)c(O)c1ccccc12` the inhibition was 62.5% (active).
In the case of `CCCn1c(CNS(=O)(=O)c2ccc(C)cc2)nc2ccccc21`, the inhibition is reported as 83.3% (active).
In the case of `CCCC(=O)OCCNc1cc(SCCC(=O)OC)c2nonc2c1[N+](=O)[O-]`, the inhibition is reported as 81.2% (active).
`CCC(=O)OCCNc1cc(SCCC(=O)OC)c2nonc2c1[N+](=O)[O-]` was tested, and the inhibition was 79.5% (active).
